Experimental data taken from PubChem BioAssay AID1022 (Emory University Molecular Libraries Screening Center, 2008).
Screen size: about 220,000 compounds; about 3,300 (1.5%) were called active.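 How the source made its calls: active means compounds that cut the protein-peptide binding signal by more than 50% relative to plate controls in a single-dose test; inactive means the rest.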 The list comes from a sample in which actives are over-represented; it also holds similar structures and randomly drawn compounds.

biological target: Induced myeloid leukemia cell differentiation protein Mcl-1 (Homo sapiens) (UniProt Q07820); assay: disruptors of Mcl-1 and Noxa BH3 peptide – biochemical, TR-FRET, 1536-well, primary screen (AID 1022); conditions: TR-FRET Mcl-1/Noxa peptide binding, 2 h; at 21.7 µM; hits give high values;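 further: His-tagged Mcl-1 with rhodamine Noxa BH3 peptide and terbium anti-His antibody; 0% = Mcl-1 plus Noxa peptide wells and 100% = peptide-only wells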
Sequence (Q07820 whole entry, looked up): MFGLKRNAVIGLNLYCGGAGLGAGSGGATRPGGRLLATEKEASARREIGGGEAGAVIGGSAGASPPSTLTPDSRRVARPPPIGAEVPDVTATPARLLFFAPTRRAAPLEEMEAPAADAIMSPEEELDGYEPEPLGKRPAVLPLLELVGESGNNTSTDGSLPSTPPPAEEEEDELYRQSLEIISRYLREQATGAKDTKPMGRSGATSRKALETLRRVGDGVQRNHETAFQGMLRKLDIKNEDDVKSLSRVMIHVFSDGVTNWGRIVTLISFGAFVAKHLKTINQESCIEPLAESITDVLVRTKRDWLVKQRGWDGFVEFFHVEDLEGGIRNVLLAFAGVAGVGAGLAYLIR

inhibition, inactive:
O=C(CCn1nnc2ccccc2c1=O)N[C@@H](Cc1c[nH]c2ccccc12)C(=O)O 18.9%
Cc1ccc(S(=O)(=O)Nc2nc3ccccc3s2)cc1[N+](=O)[O-] 9.42%
CCN(CC)C(=O)C(=O)Nc1cccc(Br)c1 -12.2%
O=C(COc1ccccc1[N+](=O)[O-])NC1CC1 -42.2%
Cc1ccc(N2NC(=O)/C(=C/C=C/c3ccco3)C2=O)cc1C 6.33%
Cc1ccc(Cn2c(SCC(=O)N/N=C/c3ccccc3OCC(=O)O)nc3ccccc32)cc1 27.3%
Oc1ccc(N=Nc2nccs2)c(O)c1 -33.2%
C=CCC(Nc1ccccc1)c1cccc(OC)c1OC (centres undefined) 5.76%
COc1cccc(N2C(=O)CC(N3CCc4ccccc4C3)C2=O)c1 (centres undefined) -10.9%
COc1ccc(COCCN2CCN(S(=O)(=O)c3ccccc3)CCC2=O)cc1 4.91%
O=C(O)Cc1sc(-c2ccc(C(=O)O)cc2)nc1-c1ccccc1 15.3%
COCCn1c(SCC(=O)c2[nH]c(C)c(C(C)=O)c2C)nc2ccccc2c1=O -5.29%
CN1CCN(c2ncc3c(n2)CC(c2ccccc2F)CC3=O)CC1 (centres undefined) -10.3%
Cc1nc2c(ncn2-c2ccccc2)c(=O)n1NC(=O)CN1CCCC1 1.52%
Cn1cnc(S(=O)(=O)Nc2ccc3c(c2)OCCO3)c1 -2.52%
CC(NC(=O)COC(=O)c1ccc(Cl)cc1O)c1ccc(F)cc1 (centres undefined) 0.03%
CCOC(=O)c1c(NC(=S)NC)sc2c1CCCC2 11.9%
Cc1cc(=O)[nH]c2nnnn12 0.51%
CCOc1ccc(/C=N/Nc2nncc(-c3ccccc3)n2)cc1OC 14.2%
CCOC(=O)CN(C(=O)COc1nc(-c2ccccc2)cc(C)c1C#N)c1ccc(F)cc1 7.27%
OC(c1ccccc1)C(CN1CCOCC1)c1ccccc1 (centres undefined) 6.74%
CCOC(=O)c1sc2nc(C)[nH]c(=O)c2c1C -7.23%
O=C(CN1CCN(c2ccc(O)cc2)CC1)Nc1cc(S(=O)(=O)N2CCOCC2)ccc1Cl 49.8%
COc1cc(OC)cc(C(=O)OCC(=O)Nc2ccc(F)cc2F)c1 2.79%
COC(=O)c1nc(NC(=O)c2ccc(Cl)cc2)n[nH]1 -8.02%
CN1CCN(C2=NCCO2)CC1 3.88%
CN(C)c1nc(=Nc2cccc(Cl)c2)ss1 13.4%
CN(C)C(=S)Nc1ccc(Br)cc1Cl -1.61%
Cc1cc(C)c(C#N)c(N2CCC(C(N)=O)CC2)n1 6.16%
CC(C)(C)C(=O)OCc1nc(-c2ccc(O)c(O)c2)cs1 46.4%
O=C(CSc1nc2ccccc2s1)Nc1ccc(C(=O)O)cc1 2.75%
O=S(=O)(c1ccc(Cl)cc1)N1CCCN(c2ccc(C(F)(F)F)cn2)CC1 15.1%
C=CCn1c2ccccc2c2nnc(SC(CC)C(=O)Nc3nc(C)c(C(=O)OCC)s3)nc21 (centres undefined) 11.2%
CN1CCN(CCNC(=O)Nc2ccc([N+](=O)[O-])cc2)CC1 6.06%
Nc1ccc(N=Nc2ccccc2Cl)c(N)n1 10.8%
CCCc1nc2c(c(=O)c3ccccc3n2C)c(=O)n1-c1cc(C)cc(C)c1 5.11%
Cc1onc(-c2ccccc2)c1C(=O)N=C(N)c1ccc(Cl)cc1 13.2%
O=C(Nc1ccc(S(=O)(=O)Nc2nccs2)cc1)c1cc(=O)[nH]c2ccccc12 38.3%
CCC(=O)N1CCCc2ccccc21 -6.7%
Cc1ccc(-c2cc(C(=O)NN)n[nH]2)o1 11.3%
C=CCn1c(SCC(=O)CC(=O)OCC)nc2cc(C(=O)N3CCC(C(N)=O)CC3)ccc2c1=O -5.71%
Cc1c(C(=O)N/N=C/c2ccccc2)[nH]c2c([N+](=O)[O-])cccc12 21%
CC(CCO)Nc1nc2c([nH]1)c(=O)n(C)c(=O)n2C (centres undefined) -3.43%
COc1ccc(OCC(O)CNCCNc2nccc(C(F)(F)F)n2)cc1 (centres undefined) -8.04%
CC(C)(C)n1cnnc1Sc1ccc([N+](=O)[O-])cn1 2.83%
O=C(NNC(=S)Nc1ccccc1)c1cccc(S(=O)(=O)N2CCOCC2)c1 1.14%
CCN(CCNC(=O)C1=C(C)C(=O)OC12CCC(C)CC2)c1ccccc1 (centres undefined) -5.12%
COc1ccc(COCC(O)CN2CCC(C(N)=O)CC2)cc1 (centres undefined) 4.43%
CCNC(=S)N1CCN(CCN=CC2=C(O)CC(C)(C)CC2=O)CC1 7.49%
CCO[C@@H]1OC(C(=O)NC2CC2)=C[C@H](C)[C@H]1CCCO -4.75%
O=S(=O)(c1cccc(-c2nnc3n2CCCCC3)c1)N1CCOCC1 3.07%
O=C(COc1ccccc1[N+](=O)[O-])N/N=C/c1ccc[nH]1 -5.33%

inhibition, active:
CC(=O)N1C(=O)/C(=C2\SC(=S)N(NC(=O)c3ccc(O)cc3)C2=O)c2ccccc21 94.5%
O=C(O)/C=C/C(=O)NNc1ccc([N+](=O)[O-])cc1 54.4%
CCN(c1ccc(NC(=O)COC(=O)CCc2nc3ccccc3n2-c2ccccc2)cc1)C(C)C 79.3%
CCOc1ccc(NC(=S)NC(=O)/C=C/c2ccc(OC)cc2)c([N+](=O)[O-])c1 63.1%
O=C(NCc1ccccn1)c1ccc2nc(-c3ccco3)c(-c3ccco3)nc2c1 91.8%
N#CC1=C(N)Oc2c(sc3ccccc23)C1c1ccco1 (centres undefined) 51.5%
CN(C)S(=O)(=O)c1cccc(-c2nn(-c3ccccc3)cc2/C=C2\SC(=S)N(CC(=O)O)C2=O)c1 74.1%
CC(C)CNC(=S)NC(=O)c1ccc(Cl)cc1 62.4%
COc1cc(C(=O)Nn2c(O)c(C3=c4ccccc4=NC3=O)sc2=S)ccc1O 58.1%
CN=c1scc(-c2cc(OC)ccc2OC)n1/N=C/c1c(C)[nH]c2ccccc12 56.7%
Cc1nn(CC(=O)Nc2ccc(N(C)C)cc2)c(C)c1[N+](=O)[O-] 73.9%
COc1cc(/C=N\Nc2nc(-c3cccs3)c(NC(C)=O)s2)ccc1O 95.2%
